ELG1 DNA repair = inhibitors of ELG1-dependent DNA repair in HEK293T cells; HEK293T ELG1-luciferase reporter, luminescence, 16 h; DNA damage induced by 5-fluorouridine; Potency, µM (doses to about 46.1 µM), for the others: at the top dose activity change, negative = inhibition, most hits filed as inhibitors; 330,000 compounds, 2.3% hits; AID 504467; note: potency is the fitted concentration of half-maximal effect; nearly all actives have a fitted effect of over 55% in size
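Reporter activity after DNA damage by 5-fluorouridine is monitored. Compound-treated cells incubate 16 hr at 37 °C, then ONE-Glo is added for 30 min before luminescence reading.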
DT40 TDP1 CPT = DT40-hTDP1 cell growth loss with CPT; Potency, µM (top dose mostly 46.2 µM), for inactives: at the highest dose activity change, negative = growth inhibition, most hits filed as inhibitors; 420,000 compounds, 12% hits; chicken DT40 Tdp1-/-;hTDP1 cells + 20 nM CPT, ATP luminescence, 48 h; note: potency is the fitted concentration of half-maximal effect; nearly all actives have a fitted effect of over 55% in size
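Chicken DT40 Tdp1-/- cells complemented with human TDP1, 400 cells/well, exposed to compounds plus 20 nM camptothecin for at least 48 h at 37 C; viability read as ATP content by CellTiter-Glo luminescence.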
RORgamma inh = blocks mouse ROR gamma transcriptional activity | 310,000 compounds, 5.4% hits | Potency, µM (titrated, usually from 53.6 µM), without a hit: at the top dose activity change, negative = inhibition, hits mostly inhibitors | P51450 | Drosophila S2 Gal4-RORgamma UAS-luciferase reporter, 20 h; note: potency is the fitted concentration of half-maximal effect; nearly all actives have a fitted effect of over 60% in size
Target sequence (P51450 whole entry, looked up, the tested form may be a part): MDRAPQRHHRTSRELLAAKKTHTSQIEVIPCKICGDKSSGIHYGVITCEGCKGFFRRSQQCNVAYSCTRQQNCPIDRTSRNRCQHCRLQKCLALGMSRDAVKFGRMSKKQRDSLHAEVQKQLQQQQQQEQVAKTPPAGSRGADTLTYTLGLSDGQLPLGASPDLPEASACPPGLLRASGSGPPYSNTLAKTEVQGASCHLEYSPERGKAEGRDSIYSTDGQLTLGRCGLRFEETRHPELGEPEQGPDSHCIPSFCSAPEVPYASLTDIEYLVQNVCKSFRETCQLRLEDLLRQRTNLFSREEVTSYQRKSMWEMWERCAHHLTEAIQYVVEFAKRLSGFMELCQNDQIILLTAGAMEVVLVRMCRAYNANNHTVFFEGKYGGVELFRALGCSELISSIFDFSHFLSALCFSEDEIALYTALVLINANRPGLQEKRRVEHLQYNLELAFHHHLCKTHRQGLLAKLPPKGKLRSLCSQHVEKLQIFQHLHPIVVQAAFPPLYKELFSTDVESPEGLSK
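Compounds are pin-transferred onto Drosophila Schneider cells expressing a copper-inducible Gal4–ROR gamma transactivation domain fusion. After 1 hr, copper sulfate is added to 700 uM final; luciferase is read 20 hr later.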
VP16 counter = counter-screen for ROR gamma inhibitors: Gal4-VP16 reporter. Drosophila S2 Gal4-VP16 UAS-luciferase, luminescence, 20 h. Potency, µM (highest dose often 53.6 µM), inactives show top-dose activity, negative = inhibition, actives largely listed as inhibitors. 310,000 compounds, 3.5% hits;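 note: Gal4-VP16 expression switched on by copper sulfate through the metallothionein promoter; potency is the fitted concentration of half-maximal effect; nearly all actives have a fitted effect of over 50% in size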
IL-1B inflam inh = inflammasome signaling inhibition, IL-1 beta readout; activity change, % at 57.5 µM; 360,000 compounds, 4.7% hits; THP-1 LPS/ATP IL-1B secretion, AlphaLISA, 16 h; stronger effect = lower value; AID 743279; in the data active = activity change below about -50%; inconclusive = mostly about -30% to -49%
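THP-1 cells pretreated 1 hr with compounds (up to 57.5 uM final), then stimulated with LPS (250 ng/mL final) plus ATP (1.25 mM final); secreted IL-1B measured by AlphaLISA after 16 hr, decreased signal indicating inhibition.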
TDP1 cell noCPT = qHTS for Inhibitors of human tyrosyl-DNA phosphodiesterase 1 (TDP1): qHTS in cells in absence of CPT; Potency, µM (doses to about 46.2 µM), without a hit: at the top dose activity change, negative = growth inhibition, usual class: inhibitors; 420,000 compounds, 15% hits; DT40 Tdp1-/- hTDP1 cells, no CPT, ATP luminescence, 48 h; note: potency is the fitted concentration of half-maximal effect; nearly all actives have a fitted effect of over 55% in size
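Growth kinetics read by CellTiter-Glo luminescence after ≥48 hr at 37 °C. Cells: DT40 Tdp1-/- stably carrying human TDP1, 400 per well, compound exposure in the absence of CPT (DMSO vehicle).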
* = called active by the depositor; i = inactive; ? = inconclusive; nt = no result given; ! = not confirmed by another sample; [ ] = remark or other dose. Most compounds without a hit are left out; they make up all but 21% or so of the library. Unless noted, calls come from the whole dose curve; as a rule, active = well fitted curve in the direction sought with a large enough effect; inconclusive = small, poorly fitted or top-dose-only effect, or another doubt; inactive = no such curve, though single readings can be large; an effect the other way counts as inactive or inconclusive. % is set by controls: 0 for no effect and ±100 for the full control effect.

SMILES | ELG1 DNA repair | DT40 TDP1 CPT | RORgamma inh | VP16 counter | IL-1B inflam inh | TDP1 cell noCPT
CCCn1c2ccccc2c2cnn(CC(=O)NC3CCCC(C)C3C)c(=O)c21 (stereo not given) | 10% | ? | -3% | 0% | -5 | 2.1µM*
COc1ccc(CNC(=O)CCCc2ccccc2)cc1 | ? | -5% | 0% | 4% | 15 | -18%
CCOC(=O)CNC(=O)CSc1nnc(Cn2c(=O)sc3ccccc32)n1-c1ccccc1C | 8% | ? | 37% | -2% | -94* | ?
CC(C)(C)C(=O)Nc1ccc(-c2nc3ccc(NC(=O)C(C)(C)C)cc3[nH]2)cc1 | nt | 0.65µM* | nt | nt | nt | 1.2µM*
COC(=O)[C@]12CCCCC=C1N(Cc1ccccc1)C(=O)[C@H](CC(=O)NCc1ccc(OC)c(OC)c1)C2 | nt | 23µM* | nt | nt | -20 | 23µM*
CC(C)(C)OC(=O)N1CCC(c2c(C(=O)NCCCN3CCc4ccccc4C3)cnn2-c2ccccc2)CC1 | nt | ? | nt | nt | nt | 23µM*
O=C(Cc1coc2ccc3ccccc3c12)Nc1nccs1 | -8% | 15µM* | 14% | ? | 26 | ?
Cc1ccc(NC(=O)CSc2nc3ccccc3c(=O)n2CCCN2CCCCC2)cc1Cl | 15% | 21µM* | ? | ? | -87* | 21µM*
CCn1c(C2CCN(Cc3ccccc3)CC2)n[nH]c1=S | 0% | -2% | -29% | -3% | -10 | -4%
COc1cc(C2c3[nH]c4ccccc4c3CC3C(=O)N4C(Cc5c([nH]c6ccccc56)C4c4cc(OC)c(OC)c(OC)c4)C(=O)N32)cc(OC)c1OC (stereo not given) | nt | nt | -30%[10 µM] | ? | nt | nt
Cc1ccccc1NC(=O)CSc1nc(-c2ccco2)nc2cc(=O)[nH]n12 | nt | 8% | nt | nt | nt | -1%
O=C1CN(C(=O)c2ccccc2F)C(c2ccccc2)c2cc(F)ccc2N1 (stereo not given) | 10% | -14% | 9% | 5% | 25 | -10%
CC(O)CNCc1ccc(Cl)cc1Cl (stereo not given) | 15% | -6% | -5% | -1% | 30 | -29%
CCN(C(=O)COC(=O)c1c2c(nc3ccccc13)CCC2)c1c(N)n(Cc2ccccc2)c(=O)[nH]c1=O | nt | ? | nt | nt | ? | -21%
CC1=NN(C(N)=S)C(=O)C1N=Nc1ccccc1C (stereo not given) | ? | 1.6µM* | 0.1µM* | 0.045µM* | -7 | 1.6µM*
CCOc1cc(C)c(S(=O)(=O)Nc2ccc(F)cc2)cc1C | ? | 16µM* | -14% | ? | -5 | 16µM*
CCCCC(=O)Nc1ccccc1C(=O)OCc1cc(=O)n2nc(C3CCCCC3)sc2n1 | nt | ? | nt | nt | nt | -29%
CC(=O)OCc1cnc(C)c2oc(=O)c(C(=O)Nc3cc(F)ccc3C)cc12 | nt | 5% | nt | nt | nt | -3%
CC(=O)Nc1ccc(S(=O)(=O)Nc2ccc(N3CCOCC3)cc2)cc1 | -5% | -12% | 3% | -1% | -6 | -17%
CC(C)CN(C(=O)CCC1CCCCC1)c1c(N)n(CC(C)C)c(=O)[nH]c1=O | 19% | ? | nt | nt | 8 | -19%
COc1cccc(/C=N/N2CCOCC2)c1O | ? | 3% | -29% | 0% | -18 | 2%
N#Cc1cccc(-c2nc(NCc3cccs3)c3ccccc3n2)c1 | nt | 2% | 0% | 2% | nt | -1%
COc1ccccc1NC(=O)c1ccccc1N(Cc1ccccc1)S(C)(=O)=O | -7% | ? | -11% | -11% | -2 | ?
NC(=S)N/N=C/c1ccc(-n2nncc2-c2ccc(Cl)cc2)cc1 | ? | -8% | 5.6µM* | ? | -70* | ?
C=CCn1c(SCc2ccc3c(c2)OCO3)nc2scc(-c3ccco3)c2c1=O | -11% | -11% | 5% | 3% | 0 | -20%
SMILES | ELG1 DNA repair | DT40 TDP1 CPT | RORgamma inh | VP16 counter | IL-1B inflam inh | TDP1 cell noCPT
COc1cccc(NC(=O)CN(C2=NC3CS(=O)(=O)CC3S2)c2cccc(C)c2)c1 (stereo not given) | 6% | 8% | 42% | -3% | -65* | ?
N#Cc1ccc(-c2csc(NNC(=O)c3ccc(Br)cc3)n2)cc1 | ? | 5.2µM* | 5µM* | ? | -2 | 5.8µM*
CC(=O)c1ccc(N2CCN(CC(O)COC(c3ccccc3)c3ccccc3)CC2)cc1 (stereo not given) | 9% | ? | -7% | 10% | ? | ?
CNC(=O)c1ccccc1NC(=O)c1cccc(S(=O)(=O)N2CCCCC2)c1 | ? | 13% | 19% | 3% | 10 | -8%
C(=C\c1ccccc1)/CN1CCN(C(c2nnnn2Cc2ccccc2)C2CC2)CC1 (stereo not given) | nt | 16µM* | nt | nt | ? | 16µM*
COc1ccc(S(=O)(=O)N2CC3CCCN3c3ccc(C(F)(F)F)cc32)cc1 (stereo not given) | 2% | 26µM* | -28% | -1% | ? | ?
CCOC(=O)COc1cccc2c(=O)n(CC(N)=O)ccc12 | ? | -10% | 5% | -7% | -58* | 29%
CNc1nc(NCc2ccc(C)cc2C)c2sccc2n1 | nt | 18µM* | nt | nt | -8 | 6.5µM*
COc1ccc(CCCc2nnc(SCC(=O)Nc3ccc(C)cc3)o2)cc1 | nt | -16% | nt | nt | nt | -15%
COc1ccc(Oc2ccc(/C=C/C(=O)c3cccc(OC)c3)cc2[N+](=O)[O-])cc1 | ? | 7.3µM* | ? | ? | -4 | 7.3µM*
CC(C)(Oc1ccc(Br)cc1)C(=O)N1CCc2ccccc21 | 3% | 5% | 0% | 14% | -7 | ?
CCC(C)Sc1cc(-c2nc3ccc(Cl)cn3c2NC2CCCCC2)ccc1OC (stereo not given) | -3% | 16µM* | nt | nt | -74*! | 15µM*
CO[C@@H]1COC(=O)[C@@H](C)NC(=O)C/C=C\[C@@H](C)[C@H](NS(=O)(=O)c2ccc(C)cc2)COC(=O)[C@H](C)NC(=O)C/C=C\[C@H]1C | nt | nt | -4%[10 µM] | -5%[10 µM] | nt | nt
COC(=O)c1c(-c2ccc(OC)cc2)sc2cc3c(cc12)OCO3 | ? | -17% | nt | nt | 42 | -10%
CC1C(=O)N(Cc2cn(Cc3ccco3)nn2)CCS(=O)(=O)N1Cc1ccc(-c2ccccc2C(F)(F)F)cc1 (stereo not given) | nt | ? | nt | nt | -60* | ?
O=C(N/N=C/c1cccc(O)c1)c1ccc(-n2cnnn2)cc1 | 2% | -1% | nt | nt | 2 | ?
CC(C)(C)OC(=O)N1CCC(C(=O)Nc2ccc(C(=O)NCCc3ccccc3)cc2)CC1 | nt | ? | nt | nt | 28 | 10µM*

Compound activity as filed in PubChem BioAssay.
